31 compounds from ChEMBL document CHEMBL2218924, “A broad activity screen in support of a chemogenomic map for kinase signalling research and drug discovery” (Biochem J, 2013) can be followed below.

In general, residual activity refers to the signal under treatment as a percentage of the control signal.

Rho-associated protein kinase 2 (Homo sapiens), sequence (O75116 whole entry, looked up): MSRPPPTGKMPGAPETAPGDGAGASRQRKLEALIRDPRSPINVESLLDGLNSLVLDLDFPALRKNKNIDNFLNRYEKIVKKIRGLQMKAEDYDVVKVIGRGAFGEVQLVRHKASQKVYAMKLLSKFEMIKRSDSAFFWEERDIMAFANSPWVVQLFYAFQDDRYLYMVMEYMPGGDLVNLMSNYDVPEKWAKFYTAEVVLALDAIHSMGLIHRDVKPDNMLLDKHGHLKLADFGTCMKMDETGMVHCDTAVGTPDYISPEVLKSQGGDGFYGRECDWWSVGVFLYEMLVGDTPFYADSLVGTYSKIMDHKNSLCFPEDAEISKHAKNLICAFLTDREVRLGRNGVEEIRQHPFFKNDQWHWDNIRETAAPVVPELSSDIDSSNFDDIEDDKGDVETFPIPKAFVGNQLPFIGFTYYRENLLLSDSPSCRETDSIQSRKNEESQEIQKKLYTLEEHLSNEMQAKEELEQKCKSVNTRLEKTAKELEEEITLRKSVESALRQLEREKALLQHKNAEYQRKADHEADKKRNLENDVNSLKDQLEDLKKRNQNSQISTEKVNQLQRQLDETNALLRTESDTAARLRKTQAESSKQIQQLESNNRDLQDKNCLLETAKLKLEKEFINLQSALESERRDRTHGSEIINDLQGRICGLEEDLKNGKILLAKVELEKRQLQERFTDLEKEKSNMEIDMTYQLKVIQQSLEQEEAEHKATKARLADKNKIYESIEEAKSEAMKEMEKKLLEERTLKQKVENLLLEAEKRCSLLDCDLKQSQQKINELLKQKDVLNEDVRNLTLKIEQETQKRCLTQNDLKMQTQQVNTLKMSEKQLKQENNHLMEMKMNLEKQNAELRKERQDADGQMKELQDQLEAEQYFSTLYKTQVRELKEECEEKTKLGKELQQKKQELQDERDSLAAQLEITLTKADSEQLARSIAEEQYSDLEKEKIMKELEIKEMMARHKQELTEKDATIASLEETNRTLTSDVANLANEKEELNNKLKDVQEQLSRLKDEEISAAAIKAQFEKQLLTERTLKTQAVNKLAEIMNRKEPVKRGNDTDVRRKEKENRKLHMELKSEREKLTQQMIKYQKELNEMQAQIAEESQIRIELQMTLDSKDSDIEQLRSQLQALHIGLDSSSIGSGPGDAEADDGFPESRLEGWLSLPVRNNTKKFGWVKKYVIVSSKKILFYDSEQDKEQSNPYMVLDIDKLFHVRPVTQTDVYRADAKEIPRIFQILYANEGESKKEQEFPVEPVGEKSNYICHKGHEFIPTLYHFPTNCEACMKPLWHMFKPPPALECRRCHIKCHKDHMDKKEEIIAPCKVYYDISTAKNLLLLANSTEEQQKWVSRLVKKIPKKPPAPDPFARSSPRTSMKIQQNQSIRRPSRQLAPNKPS

One assay concerns the target Rho-associated protein kinase 2 (Homo sapiens) (UniProt O75116). The conditions noted are these: at 1 µM.
Take `CCN(CC)C(=O)c1ccc(Nc2nc(OCC3CCCCC3)c3nc[nH]c3n2)cc1`: the residual activity amounted to 33%. Same read-out and setting: the same measure for `Cc1ccc(S(=O)(=O)/C=C/C#N)cc1`: 89%; for `Oc1n[nH]c2nnc(-c3c(-c4ccccc4)nn4ccccc34)cc12`: 83%; for `Cc1nc(-c2ccccc2)c(-c2ccncc2)o1`: 106%.

Regarding `Oc1ccc(-c2nc(-c3ccc(F)cc3)c(-c3ccncc3)[nH]2)cc1`, the residual activity was 95%. The same measure, in the same setting: as for `COc1cc2ncnc(Nc3ccc(O)c(Br)c3)c2cc1OC`, the figure is 39%.

As for `CO[C@H]1C[C@@H]2CC[C@@H](C)[C@@](O)(O2)C(=O)C(=O)N2CCCC[C@H]2C(=O)O[C@H]([C@H](C)C[C@@H]2CC[C@@H](O)[C@H](OC)C2)CC(=O)[C@H](C)/C=C(\C)[C@@H](O)[C@@H](OC)C(=O)[C@H](C)C[C@H](C)/C=C/C=C/C=C/1C`, the residual activity was found to be 99%.

For the compound `Cn1cnc2cc3c(Nc4cccc(Br)c4)ncnc3cc21`, the residual activity was found to be 93%. For the compound `O=C1NC(=O)c2cc(Nc3ccc(F)cc3)c(Nc3ccc(F)cc3)cc21`, the residual activity worked out at 101%. On the same count and under the same terms, the same measure for `c1ccc(-c2n[nH]cc2-c2ccnc3ccccc23)nc1`: 93%; for `CN(C)CCCn1cc(C2=C(c3c[nH]c4ccccc34)C(=O)NC2=O)c2ccccc21`: 119%; for `O=C1NC(=O)/C(=C\c2ccc3nccnc3c2)S1`: 95%. The same measure, in the same setting: as for `CO[C@@H]1[C@H](N(C)C(=O)c2ccccc2)C[C@H]2O[C@]1(C)n1c3ccccc3c3c4c(c5c6ccccc6n2c5c31)C(=O)NC4`, the figure is 79%; as for `COc1ccc(OC)c2c(=S)c3ccccc3[nH]c12`, 86%; as for `N#CCCc1ccc2c(c1)-c1[nH]c3ccc([N+](=O)[O-])cc3c1CC(=O)N2`, 8%. Same read-out and setting: the same measure for `CC#CC(=O)Nc1cc2c(Nc3ccc(F)c(Cl)c3)ncnc2cn1`: 92%; for `c1ccc(-c2n[nH]c3c2oc2ccccc23)cc1`: 97%.

Consider `Cc1cncc2cccc(S(=O)(=O)N3CCCN(C(=O)CN)C[C@H]3C)c12`, for which the residual activity was determined as 1%. Same read-out and setting: as for `C[C@@H](N)[C@H]1CC[C@H](C(=O)Nc2ccncc2)CC1`, the figure is 19%; as for `Oc1ccc(Nc2nc(-c3ccc(Cl)cc3)cs2)cc1`, 100%. On the same count and under the same terms, as for `COc1cc2ncnc(Nc3ccc(Oc4ccccc4)cc3)c2cc1OC`, the figure is 104%; as for `Nc1n[nH]c2nnc(-c3c(-c4ccccc4)nn4ccccc34)cc12`, 84%. The same measure, in the same setting: the same measure for `O=C1Nc2ccc(Br)cc2/C1=C\c1cc2c([nH]1)CCCC2`: 101%; for `Ic1cccc(CSc2nnc(-c3ccncc3)o2)c1`: 68%; for `Cc1cccc(-c2[nH]c(C(C)(C)C)nc2-c2ccc3c(c2)OCO3)n1`: 103%. For `Cn1nc2c3c(cccc31)C(=O)c1ccccc1-2`, the residual activity turned out to be 104%. On the same count and under the same terms, the same measure for `O=c1c2ccccc2[nH]c(=S)n1CCN1CCC(=C(c2ccc(F)cc2)c2ccc(F)cc2)CC1`: 109%.

As to `Cc1ccc(NC2=CC(=O)c3sc(C)nc3C2=O)cc1`, the residual activity stood at 87%.

Take `COc1cc2ncnc(N3CCN(C(=O)Nc4ccc(Oc5ccccc5)cc4)CC3)c2cc1OC`: the residual activity worked out at 98%.

For another assay the target is unchanged. The conditions noted are these: at 10 µM.
Consider `COc1cc2ncnc(Nc3ccc(NC(=O)c4ccccc4)cc3)c2cc1OC`, for which the residual activity was found to be 82%.

For `CCN(CC)C(=O)c1ccc(Nc2nc(OCC3CCCCC3)c3nc[nH]c3n2)cc1`, the residual activity is 4%. On to `Cc1ccc(S(=O)(=O)/C=C/C#N)cc1`, for which the residual activity was determined as 93%. Consider `Oc1n[nH]c2nnc(-c3c(-c4ccccc4)nn4ccccc34)cc12`, for which the residual activity stood at 91%. On the same count and under the same terms, the same measure for `Cc1nc(-c2ccccc2)c(-c2ccncc2)o1`: 76%. Same read-out and setting: as for `Oc1ccc(-c2nc(-c3ccc(F)cc3)c(-c3ccncc3)[nH]2)cc1`, the figure is 36%; as for `COc1cc2ncnc(Nc3ccc(O)c(Br)c3)c2cc1OC`, 40%. Same read-out and setting: the same measure for `CO[C@H]1C[C@@H]2CC[C@@H](C)[C@@](O)(O2)C(=O)C(=O)N2CCCC[C@H]2C(=O)O[C@H]([C@H](C)C[C@@H]2CC[C@@H](O)[C@H](OC)C2)CC(=O)[C@H](C)/C=C(\C)[C@@H](O)[C@@H](OC)C(=O)[C@H](C)C[C@H](C)/C=C/C=C/C=C/1C`: 92%; for `Cn1cnc2cc3c(Nc4cccc(Br)c4)ncnc3cc21`: 81%; for `O=C1NC(=O)c2cc(Nc3ccc(F)cc3)c(Nc3ccc(F)cc3)cc21`: 78%.

As to `c1ccc(-c2n[nH]cc2-c2ccnc3ccccc23)nc1`, the residual activity amounted to 76%.

On to `CN(C)CCCn1cc(C2=C(c3c[nH]c4ccccc34)C(=O)NC2=O)c2ccccc21`, for which the residual activity stood at 88%. Take `O=C1NC(=O)/C(=C\c2ccc3nccnc3c2)S1`: the residual activity turned out to be 80%. On the same count and under the same terms, as for `CO[C@@H]1[C@H](N(C)C(=O)c2ccccc2)C[C@H]2O[C@]1(C)n1c3ccccc3c3c4c(c5c6ccccc6n2c5c31)C(=O)NC4`, the figure is 57%; as for `COc1ccc(OC)c2c(=S)c3ccccc3[nH]c12`, 95%; as for `N#CCCc1ccc2c(c1)-c1[nH]c3ccc([N+](=O)[O-])cc3c1CC(=O)N2`, 7%.

As for `CC#CC(=O)Nc1cc2c(Nc3ccc(F)c(Cl)c3)ncnc2cn1`, the residual activity came to 77%.

On to `c1ccc(-c2n[nH]c3c2oc2ccccc23)cc1`, for which the residual activity amounted to 75%.

For `Cc1cncc2cccc(S(=O)(=O)N3CCCN(C(=O)CN)C[C@H]3C)c12`, the residual activity was -1%.

For the compound `C[C@@H](N)[C@H]1CC[C@H](C(=O)Nc2ccncc2)CC1`, the residual activity was found to be 4%.

`Oc1ccc(Nc2nc(-c3ccc(Cl)cc3)cs2)cc1`: the residual activity is 102%. The same measure, in the same setting: the same measure for `COc1cc2ncnc(Nc3ccc(Oc4ccccc4)cc3)c2cc1OC`: 84%; for `Cc1cc(Nc2nc(-c3ccccc3)nc3ccccc23)n[nH]1`: 98%; for `Nc1n[nH]c2nnc(-c3c(-c4ccccc4)nn4ccccc34)cc12`: 90%.

Turning to `O=C1Nc2ccc(Br)cc2/C1=C\c1cc2c([nH]1)CCCC2`, the residual activity was 82%. On the same count and under the same terms, the same measure for `Ic1cccc(CSc2nnc(-c3ccncc3)o2)c1`: 58%; for `Cc1cccc(-c2[nH]c(C(C)(C)C)nc2-c2ccc3c(c2)OCO3)n1`: 82%; for `Cn1nc2c3c(cccc31)C(=O)c1ccccc1-2`: 89%.

For the compound `O=c1c2ccccc2[nH]c(=S)n1CCN1CCC(=C(c2ccc(F)cc2)c2ccc(F)cc2)CC1`, the residual activity came to 86%. Consider `Cc1ccc(NC2=CC(=O)c3sc(C)nc3C2=O)cc1`, for which the residual activity is 90%. The same measure, in the same setting: as for `COc1cc2ncnc(N3CCN(C(=O)Nc4ccc(Oc5ccccc5)cc4)CC3)c2cc1OC`, the figure is 87%.
